Molecules are shown by their SMILES. Active and inactive are the calls of the source. Rule for the calls: active = hit-call score of the fitted dose curve at least 0.9, where 1 is the maximum; inactive = score below 0.9.

The record followed here is PubChem BioAssay (EPA / NIEHS).

Read-out in the assay: Transforming growth factor beta 1 (TGFb1), TGFB1 (gene 7040)
The assay is described as follows: BSK_KF3CT_TGFb1: BioMAP Diversity Plus: KF3CT Assay for Transforming growth factor beta 1 (TGFb1) Biomarker Activity (AID 2283072). The conditions noted are these: primary human keratinocytes with fibroblasts; actives raise or lower the signal. As for the experimental part:
BSK_KF3CT is a cell-based, multiplexed-readout assay that uses keratinocytes and foreskin fibroblasts, a human skin primary cell co-culture, with measurements taken at 24 hours after chemical dosing in a 96-well plate.BSK_KF3CT_TGFb1 is an assay component measured in the BSK_KF3CT assay. It measures TGF-b1 antibody related to regulation of gene expression using ELISA technology.Data from the assay component BSK_KF3CT_TGFb1 was analyzed into 1 assay endpoint. This assay endpoint, BSK_KF3CT_TGFb1, was analyzed with bidirectional fitting relative to DMSO as the negative control and baseline of activity. Using a type of binding reporter, gain or loss-of-signal activity can be used to understand changes in the signaling as they relate to the gene TGFB1. Furthermore, this assay endpoint can be referred to as a primary readout, because this assay has produced multiple assay endpoints where this one serves a signaling function. To generalize the intended target to other relatable targets, this assay endpoint is annotated to the growth factor intended target family, where the subfamily is transforming growth factor beta.
The levels of cell surface (or secreted, indicated by the prefix "s") biomarker endpoints were measured by ELISA. Overt cytotoxicity to cells in confluent adherent cultures (all systems other than the BT system) was assessed by measuring total protein levels using sulforhodamine B (SRB) staining in parallel cultures at the time of biomarker measurements, indicated as SRB endpoints. For proliferation assays for adherent cell types, individual cell types are cultured at sub-confluence and relative cell numbers quantified by SRB staining at time points optimized for each system (48 h: 3C and CASM3C systems; 72 h: BT and HDF3CGF systems; 96 h: SAg system). SRB was performed by staining cells with 0.1% SRB after fixation with 10% TCA and reading wells at 560 nm.Viability and proliferation of PBMC (T cells) was quantified by Alamar Blue reduction for the SAg and BT systems. For PBMC viability (referred to as PBMC Cytotoxicity within the assay endpoint names), cells were plated (75,000/well in a 96-well plate) and then chemical samples added for 1 h before addition of activators, SEB and TSST-1 (20 ng/mL final concentration each). Cells were incubated for 90 h. Then, Alamar Blue (20 uL/well) (Invitrogen, Cat DAL1100) was added for 6 h, and the plates were read with a fluorescence microplate reader at 546/580 nm (excitation/emission). For PBMC proliferation, cells were plated and activated as above but incubated for only 16 h prior to addition of Alamar Blue. Plates were read after 6 h.
For `CCN(CC)c1ccc2c(c1)Oc1cc(N(CC)CC)ccc1C21OC(=O)c2ccccc21`, the result was inactive.
On the same count and under the same terms, as for `CCN(CC)c1ccc(C=O)cc1`, the entry is “inactive”.
The same measure, in the same setting: the result for `CC(C)(C)c1cc(CCC(=O)NCCCCCCNC(=O)CCc2cc(C(C)(C)C)c(O)c(C(C)(C)C)c2)cc(C(C)(C)C)c1O` reads “inactive”.
Still for that read-out and setting: the result for `CC1=CC2C3C=CC(C3)C2C1C` (stereo unspecified) reads “inactive”.
As a reminder, the AC50 is the concentration giving half of the maximal activity seen. With `Cc1cc(O)c(C(C)(C)C)cc1C(C)(C)C`, the AC50 was 3.85 µM (active).
As to `Cc1cnccn1`, the result was inactive.
Consider `CC(C)CCCC(C)CCO` (stereo unspecified), for which the half-maximal activity concentration (AC50) was 30.1 µM (active).
Take `O=C1c2c(O)ccc(Nc3ccc(CCO)cc3)c2C(=O)c2c([N+](=O)[O-])ccc(O)c21`: the result was inactive.
In the case of `Cc1ccc(S(=O)(=O)C(I)I)cc1`, the outcome was inactive.
`O=C=Nc1cccc2c(N=C=O)cccc12`: the result was inactive.
As to `Cc1cc(C)c(O)c(C(C)(C)C)c1`, the AC50 is 30.8 µM (active).
For the compound `C[C@]12CC[C@H]3C(=CCc4cc(O)ccc43)[C@@H]1CCC2=O`, the result was inactive.
On to `CCOC(C=C(C)CCC=C(C)C)OCC`, for which the AC50 was 3.97 µM (active).
For `Cc1ccc(O)c(-n2nc3ccccc3n2)c1`, the outcome was inactive.
Still for that read-out and setting: the result for `O=C=NCc1cccc(CN=C=O)c1` reads “inactive”; that for `Brc1nc2ccccc2s1`, “inactive”.
`O=C1C=CC(=O)N1c1ccc(Cc2ccc(N3C(=O)C=CC3=O)cc2)cc1`: the AC50 is 3.46 µM (active).
`CCN(CC)c1ccc(N=Nc2ccccc2)cc1`: the outcome was inactive.
The same measure, in the same setting: as for `CCN(CC)c1ccc(C=O)c(O)c1`, the entry is “inactive”.
For `O=C(c1ccccc1)c1ccc(O)cc1O`, the result was inactive.
Still for that read-out and setting: the result for `Nc1cc([N+](=O)[O-])cc(Cl)c1O` reads “inactive”.
